# Results: PubChem BioAssay (Tox21)
# Several values for one entry are separate records, joined by “and”; a condition that tells them apart may be missing. Equal values may be shown once. Results filed as inconclusive are left out. Entries that show only a call come without a potency. Some structures have more than one record in an assay (separate samples or runs), and their calls can disagree. Activity calls are given as the source filed them. Unless noted, calls follow the shape of the dose curve; as a rule, active = well fitted curve in the direction sought with a large enough effect in the repeat runs; inconclusive = weak or mixed curves; inactive = no such curve, though single readings can be large; an effect the other way counts as inactive or inconclusive.
# Columns and labels:
# [1] = qHTS assay to identify small molecule antagonists of the estrogen receptor alpha (ER-alpha) signaling pathway using the BG1 cell line in the presence of 0.1 nM 17-beta-estradiol - cell viability counter screen (AID 1259241); also: nearly all actives have a fitted effect of over 40% in size; also: potency is read from the fitted curve at half-maximal effect
# Outline: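 Cytotoxicity counter-screen: live-cell protease activity measured by fluorescence (30 min reagent step) in the same wells. Cells were VM7Luc4E2 with endogenous ER-alpha and ERE-driven luciferase, treated 22 hr at 37C alongside 0.1 nM 17beta-estradiol final.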
# [2] = qHTS assay to identify small molecule antagonists of the androgen receptor (AR) signaling pathway using the MDA cell line in the presence of 0.5 nM R1881 - cell viability counter screen (AID 1259242); also: nearly all actives have a fitted effect of over 45% in size; also: potency is read from the fitted curve at half-maximal effect
# Outline: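 Cytotoxicity toward MDA-kb2 cells is measured by CellTiter-Fluor live-cell protease fluorescence after 16 hr compound exposure at 37C in the presence of 0.5 nM R1881 stimulator.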
# [3] = qHTS assay to identify small molecule phospholipidosis (PLD) inducers (AID 1259344; active = well fitted curve in the direction sought with a large enough effect; an effect the other way counts as inactive or inconclusive)
# Outline: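 Phospholipidosis is scored by imaging LipidTOX-stained pits in HepG2 cells exposed to compound for 24 h at 37 C; pit counts and integrated intensities per well and per cell serve as outputs.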
# [4] = qHTS assay to identify small molecule HDAC inhibitors (AID 1259364); also: nearly all actives have a fitted effect of over 45% in size; also: potency is read from the fitted curve at half-maximal effect; as to activity change, negative = inhibition: top concentration of the series differs between compounds
# Outline: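 Homogeneous cell-based luminescent assay of endogenous class I/II HDAC activity; HCT-116 cells, 2 h compound exposure, 30 min HDAC-Glo development at RT.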
# [5] = qHTS assay to identify small molecule HDAC inhibitors - cell viability counter screen (AID 1259365); also: nearly all actives have a fitted effect of over 50% in size; also: potency is read from the fitted curve at half-maximal effect; as to activity change, negative = cytotoxicity: series mostly up to about 92 µM
# Outline: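 CellTiter-Glo luminescence (30 min, room temperature) reported viability after a 2 h compound exposure at 37 C. Cells: wild-type HCT-116, 1,500 per well, seeded the night before.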
# [6] = qHTS assay to identify small molecule agonists of the sonic hedgehog signaling (Shh) pathway - cell viability counter screen (AID 1259366); also: nearly all actives have a fitted effect of over 50% in size; also: potency is read from the fitted curve at half-maximal effect
# Outline: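 Cytotoxicity counter screen: CellTiter-Fluor reagent added after 23 h compound exposure, then 1 h at 37C and fluorescence read. Cells were 3T3 Gli1-Luc, seeded 2,000 per well and dosed 4 h post-plating.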
# [7] = qHTS assay to identify small molecule antagonists of the sonic hedgehog signaling (Shh) pathway - cell viability counter screen (AID 1259367); also: nearly all actives have a fitted effect of over 55% in size; also: potency is read from the fitted curve at half-maximal effect
# Outline: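 Cells: 3T3 Gli1-Luc, 2,000/well, 4 hr pre-incubation. Compounds in DMSO, then conditioned medium. Incubation 24 hr, 37C, 5% CO2. CellTiter-Fluor at 23 hr, 1 hr, fluorescence.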
# [8] = qHTS assay to identify small molecule agonists of the sonic hedgehog signaling (Shh) pathway (AID 1259368; calls by dose curve;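 also: NIH/3T3-derived 3T3Gli1-Luc cells carrying a stable Gli1-driven firefly luciferase reporter; series mostly up to about 92 µM; nearly all actives have a fitted effect of over 15% in size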)
# Outline: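 Steps: seed 3T3 Gli1-Luc cells, incubate 4 hr at 37 C, pin-transfer compounds in DMSO alongside a positive control, incubate 24 hr, add luciferase detection reagent, wait 30 min at room temperature, read luminescence.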
# [9] = target: Estrogen receptor (Homo sapiens) (UniProt P03372); assay: qHTS assay to identify small molecule antagonists of the estrogen receptor alpha (ER-alpha) signaling pathway using the BG1 cell line in the presence of 0.1 nM 17-beta-estradiol (AID 1259244); also: nearly all actives have a fitted effect of over 50% in size; also: potency is read from the fitted curve at half-maximal effect
# Outline: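 After 5 days in hormone-depleted medium (charcoal-stripped serum, no phenol red), VM7Luc4E2 cells were seeded, incubated 24 h, then co-treated with compound and 0.1 nM (final) estradiol for 22 h before luminescence detection.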
# [10] = target: Androgen receptor (Homo sapiens) (UniProt P10275); assay: qHTS assay to identify small molecule antagonists of the androgen receptor (AR) signaling pathway using the MDA cell line in the presence of 0.5 nM R1881 (AID 1259243); also: potency is read from the fitted curve at half-maximal effect; nearly all actives have a fitted effect of over 50% in size
# Outline: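 Steps: seed MDA-kb2 cells, incubate 5 hr at 37C; pin-transfer compounds in DMSO; add R1881 to 0.5 nM final; incubate 16 hr; add ONE-Glo, wait 30 min at room temperature; read luminescence.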
# Sequence of Estrogen receptor (Homo sapiens) (P03372 whole entry, looked up): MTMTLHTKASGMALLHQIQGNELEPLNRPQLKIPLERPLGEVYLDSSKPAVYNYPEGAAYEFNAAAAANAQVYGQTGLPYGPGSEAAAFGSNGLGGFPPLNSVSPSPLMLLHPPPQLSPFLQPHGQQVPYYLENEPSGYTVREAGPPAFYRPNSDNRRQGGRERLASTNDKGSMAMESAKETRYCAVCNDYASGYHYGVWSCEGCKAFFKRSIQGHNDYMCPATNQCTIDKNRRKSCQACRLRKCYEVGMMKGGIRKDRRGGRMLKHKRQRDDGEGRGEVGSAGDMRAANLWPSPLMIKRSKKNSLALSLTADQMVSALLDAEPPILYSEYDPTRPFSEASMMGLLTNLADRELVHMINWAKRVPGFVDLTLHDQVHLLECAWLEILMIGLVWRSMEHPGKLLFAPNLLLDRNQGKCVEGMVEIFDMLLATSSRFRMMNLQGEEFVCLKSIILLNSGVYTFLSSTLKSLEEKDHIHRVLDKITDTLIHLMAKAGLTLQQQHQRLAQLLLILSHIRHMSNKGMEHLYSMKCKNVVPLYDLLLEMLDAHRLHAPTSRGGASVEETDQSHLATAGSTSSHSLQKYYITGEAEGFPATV
# Sequence of Androgen receptor (Homo sapiens) (P10275 whole entry, looked up): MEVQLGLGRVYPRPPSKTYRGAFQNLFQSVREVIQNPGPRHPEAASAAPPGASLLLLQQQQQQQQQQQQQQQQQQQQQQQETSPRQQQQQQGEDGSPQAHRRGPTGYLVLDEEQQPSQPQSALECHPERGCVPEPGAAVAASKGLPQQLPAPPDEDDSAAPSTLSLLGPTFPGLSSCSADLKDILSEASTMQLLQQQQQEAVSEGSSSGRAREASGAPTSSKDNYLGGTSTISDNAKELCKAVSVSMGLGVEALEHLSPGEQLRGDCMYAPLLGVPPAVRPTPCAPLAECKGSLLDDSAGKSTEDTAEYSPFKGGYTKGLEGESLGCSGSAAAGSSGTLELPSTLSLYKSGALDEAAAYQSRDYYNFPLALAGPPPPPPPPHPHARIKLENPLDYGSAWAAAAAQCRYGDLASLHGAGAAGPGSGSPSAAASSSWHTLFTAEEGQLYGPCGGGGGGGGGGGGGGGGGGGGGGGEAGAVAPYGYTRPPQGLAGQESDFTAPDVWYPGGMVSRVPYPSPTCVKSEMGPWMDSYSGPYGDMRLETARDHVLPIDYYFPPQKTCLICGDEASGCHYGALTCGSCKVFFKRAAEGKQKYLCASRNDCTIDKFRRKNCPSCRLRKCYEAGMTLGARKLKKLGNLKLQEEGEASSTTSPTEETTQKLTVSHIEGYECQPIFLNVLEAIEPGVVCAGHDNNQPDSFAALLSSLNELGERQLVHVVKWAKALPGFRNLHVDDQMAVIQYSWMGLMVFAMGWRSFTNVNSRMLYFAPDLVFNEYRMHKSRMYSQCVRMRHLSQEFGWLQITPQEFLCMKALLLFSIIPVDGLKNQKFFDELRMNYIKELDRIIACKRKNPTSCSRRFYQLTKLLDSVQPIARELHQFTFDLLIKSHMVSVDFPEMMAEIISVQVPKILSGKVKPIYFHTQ
smiles,measurement,setting,value
CC[C@]1(O)C[C@@H]2CN(CCc3c([nH]c4ccccc34)[C@@](C(=O)OC)(c3cc4c(cc3OC)N(C)[C@H]3[C@@](O)(C(=O)OC)[C@H](OC(C)=O)[C@]5(CC)C=CCN6CC[C@]43[C@@H]65)C2)C1,Potency,[1],1.88 µM (active)
same,Potency,[2],inactive
same,Potency,[3],inactive
same,Potency,[4],inactive
same,Potency,[5],inactive
same,Potency,[6],11.9 µM (active)
same,Potency,[7],29.8 nM (active)
same,Potency,[8],inactive
COC(c1ccccc1)(c1ccccc1)[C@H](Oc1nc(C)cc(C)n1)C(=O)O,Potency,[1],inactive
same,Potency,[2],inactive
same,Potency,[3],inactive
same,Potency,[4],inactive
same,Potency,[5],inactive
same,Potency,[6],inactive
same,Potency,[7],inactive
same,Potency,[8],inactive
CCCCCCCCCCCCCCCCCl,"activity change, negative = cytotoxicity",[1],9.43% [at 19 µM] (inactive)
same,"viability change, negative = cytotoxic",[2],-2.37% [at 19 µM] (inactive)
same,"activity change, negative = inhibition",[9],26.4% [at 19 µM] (inactive)
same,"activity change, negative = inhibition",[4],11.8% [at 19 µM] (inactive)
same,"viability change, negative = cytotoxic",[6],0.0419% [at 19 µM] (inactive)
same,"viability change, negative = cytotoxic",[7],-3.23% [at 19 µM] (inactive)
same,activity change,[8],"-1.24% [at 18.9 µM, stronger effect = higher value] (inactive)"
CO[Si](OC)(OC)c1ccccc1,Potency,[1],inactive
same,Potency,[2],inactive
same,Potency,[9],inactive
same,Potency,[4],inactive
same,Potency,[6],inactive
same,Potency,[7],inactive
same,Potency,[8],inactive
O=C(O)c1cn(-c2ccc(F)cc2)c2cc(N3CCNCC3)c(F)cc2c1=O,Potency,[1],inactive
same,Potency,[2],inactive
same,Potency,[3],inactive
same,Potency,[4],inactive
same,Potency,[6],inactive
same,Potency,[7],inactive
same,Potency,[8],inactive
CC(=O)CC(C)=O,Potency,[1],inactive
same,Potency,[2],inactive
same,Potency,[9],inactive
same,Potency,[4],inactive
same,Potency,[5],inactive
same,Potency,[6],inactive
same,Potency,[7],inactive
same,Potency,[8],inactive
CC[C@@H](N)CO,Potency,[1],inactive
same,Potency,[2],inactive
same,Potency,[9],inactive
same,Potency,[4],inactive
same,Potency,[6],inactive
same,Potency,[7],inactive
same,Potency,[8],inactive
C=C(C)C(=O)O,Potency,[1],inactive
same,Potency,[2],inactive
same,Potency,[9],inactive
same,Potency,[4],inactive
same,Potency,[5],inactive
same,Potency,[6],inactive
same,Potency,[7],inactive
same,Potency,[8],inactive
CC(C)(C)NCC(O)c1cc(O)cc(O)c1 (configuration not stated),Potency,[1],inactive
same,Potency,[2],inactive
same,Potency,[3],inactive
same,Potency,[4],inactive
same,Potency,[5],inactive
same,Potency,[6],inactive
same,Potency,[7],inactive
same,Potency,[8],inactive
CN(C)c1ccc(C(=C2C=CC(=[N+](C)C)C=C2)c2ccccc2)cc1,Potency,[1],30.6 µM (active) and 15 µM (active)
same,Potency,[2],27.3 µM (active) and 2.98 µM (active)
same,Potency,[3],inactive
same,Potency,[4],24.3 µM (active) and inactive and 13.3 µM (active)
same,Potency,[5],61.1 µM (active) and inactive
same,Potency,[6],4.73 µM (active) [middle of 4 runs]
same,Potency,[7],2.98 µM (active) [middle of 4 runs]
same,Potency,[8],inactive
CC(=O)OCC1=C(C(=O)O)N2C(=O)[C@@H](NC(=O)Cc3cccs3)[C@H]2SC1,Potency,[1],inactive
same,Potency,[2],inactive
same,Potency,[3],inactive
same,Potency,[4],inactive
same,Potency,[5],inactive
same,Potency,[6],inactive
same,Potency,[7],inactive
same,Potency,[8],inactive
CC(C)(C)NC(=O)[C@@H]1CN(Cc2cccnc2)CCN1C[C@@H](O)C[C@@H](Cc1ccccc1)C(=O)N[C@H]1c2ccccc2C[C@H]1O,Potency,[1],inactive
same,Potency,[2],inactive
same,Potency,[3],inactive
same,Potency,[4],inactive
same,Potency,[5],inactive
same,Potency,[8],inactive
NC12CC3CC(CC(C3)C1)C2,Potency,[1],inactive
same,Potency,[2],inactive
same,Potency,[3],inactive
same,Potency,[4],inactive
same,Potency,[6],inactive
same,Potency,[7],inactive
same,Potency,[8],inactive
CC(C(O)c1ccc(O)cc1)N1CCC(Cc2ccccc2)CC1 (configuration not stated),Potency,[1],inactive
same,Potency,[2],inactive
same,Potency,[9],inactive
same,Potency,[4],inactive
same,Potency,[6],inactive
same,Potency,[7],inactive
same,Potency,[8],inactive
C=CC(=O)OCCCCCCOC(=O)C=C,Potency,[1],inactive
same,Potency,[2],inactive
same,Potency,[9],inactive
same,Potency,[4],inactive
same,Potency,[5],inactive
same,Potency,[6],31 µM (active) and 61.1 µM (active)
same,Potency,[7],54500 nM (active)
same,Potency,[8],inactive
CC(C)(C)c1cc(C(C)(C)C)c(O)c(C(C)(C)C)c1,Potency,[1],inactive
same,Potency,[2],inactive
same,Potency,[9],inactive
same,Potency,[4],inactive
same,Potency,[6],inactive
same,Potency,[7],inactive
same,Potency,[8],inactive
CNC1(C)C2CCC(C2)C1(C)C (configuration not stated),Potency,[1],inactive
same,Potency,[2],inactive
same,Potency,[3],inactive
same,Potency,[4],inactive
same,Potency,[5],inactive
same,Potency,[6],inactive
same,Potency,[7],inactive
same,Potency,[8],inactive
CC(C)C(=O)c1c(C(C)C)nn2ccccc12,Potency,[1],inactive
same,Potency,[2],inactive
same,PLD induction,[3],-2.74% [at 7.66 µM] (inactive)
same,Potency,[4],inactive
same,Potency,[5],inactive
same,Potency,[6],inactive
same,Potency,[7],inactive
same,Potency,[8],inactive
NNCCc1ccccc1,Potency,[1],inactive
same,Potency,[2],inactive
same,Potency,[3],inactive
same,Potency,[4],inactive
same,Potency,[5],inactive
same,Potency,[6],inactive
same,Potency,[7],inactive
NC(N)=NC(=O)Cc1c(Cl)cccc1Cl,Potency,[1],inactive
same,Potency,[2],inactive
same,Potency,[3],inactive
same,Potency,[4],inactive
same,Potency,[5],inactive
same,Potency,[7],inactive
same,Potency,[8],inactive
Cc1ccnc2c1NC(=O)c1cccnc1N2C1CC1,Potency,[1],inactive
same,Potency,[2],inactive
same,Potency,[3],inactive
same,Potency,[4],inactive
same,Potency,[5],inactive
same,Potency,[6],inactive
same,Potency,[7],inactive
same,Potency,[8],inactive
NC(Cc1ccc(Cl)cc1)C(=O)O (configuration not stated),"activity change, negative = cytotoxicity",[1],0.121% [at 0.349 µM] (inactive)
same,"viability change, negative = cytotoxic",[2],4.52% [at 0.349 µM] (inactive)
same,Potency,[3],inactive
same,"activity change, negative = inhibition",[4],-0.367% [at 0.349 µM] (inactive)
same,"viability change, negative = cytotoxic",[6],0.958% [at 0.349 µM] (inactive)
same,"viability change, negative = cytotoxic",[7],2.83% [at 0.349 µM] (inactive)
same,activity change,[8],"-0.363% [at 0.349 µM, stronger effect = higher value] (inactive)"
O,Potency,[1],inactive
same,Potency,[2],inactive
same,Potency,[4],inactive
same,Potency,[5],inactive
same,Potency,[6],inactive
same,Potency,[7],inactive
same,Potency,[8],inactive
N[C@@H]1CONC1=O,Potency,[1],inactive
same,Potency,[2],inactive
same,Potency,[3],inactive
same,Potency,[4],inactive
same,Potency,[5],inactive
same,Potency,[6],inactive
same,Potency,[7],inactive
same,Potency,[8],inactive
CC(C)(C)c1ccccc1,Potency,[1],inactive
same,Potency,[2],inactive
same,Potency,[4],inactive
same,Potency,[5],inactive
same,Potency,[6],inactive
same,Potency,[7],inactive
same,Potency,[8],inactive
COC(=O)[C@H]1[C@H]2C[C@@H]3c4[nH]c5cc(OC)ccc5c4CCN3C[C@H]2C[C@@H](OC(=O)c2cc(OC)c(OC)c(OC)c2)[C@@H]1OC,Potency,[1],inactive
same,Potency,[2],inactive
same,Potency,[4],inactive
same,Potency,[5],inactive
same,Potency,[6],inactive
same,Potency,[7],inactive
same,Potency,[8],inactive
O=C1OC2(c3ccc(O)cc3Oc3cc(O)ccc32)c2ccccc21,Potency,[9],inactive
same,Potency,[3],inactive
same,Potency,[4],inactive
same,Potency,[5],inactive
same,Potency,[8],inactive
CCCCCCCCCCCCc1ccccc1O,Potency,[1],inactive
same,Potency,[10],30.2 µM (active) and 24.3 µM (active)
same,Potency,[9],inactive and 61.1 µM (active)
same,Potency,[4],inactive
same,Potency,[5],inactive
same,Potency,[6],60.3 µM (active) and 61.1 µM (active)
same,Potency,[7],60.3 µM (active) and 61.1 µM (active)
same,Potency,[8],inactive
COc1ccc(COC(C)=O)cc1,Potency,[1],inactive
same,Potency,[2],inactive
same,Potency,[4],inactive
same,Potency,[6],inactive
same,Potency,[7],inactive
same,Potency,[8],inactive
Clc1ccc2c(c1)C(N1CCNCC1)=Nc1ccccc1O2,Potency,[1],inactive
same,Potency,[9],inactive
same,Potency,[3],inactive
same,Potency,[4],inactive
same,Potency,[6],24.3 µM (active) and 13.3 µM (active)
same,Potency,[7],inactive
same,Potency,[8],inactive
c1ccc2n[nH]nc2c1,Potency,[1],inactive
same,Potency,[2],inactive
same,Potency,[4],inactive
same,Potency,[5],inactive
same,Potency,[6],inactive
same,Potency,[7],inactive
same,Potency,[8],inactive
O=Nc1ccc(Nc2ccccc2)cc1,Potency,[1],inactive
same,Potency,[10],48.8 µM (active) and 54.5 µM (active)
same,Potency,[9],inactive
same,Potency,[6],24.5 µM (active) and 24.3 µM (active)
same,Potency,[7],27.4 µM (active) and 54.5 µM (active)
same,Potency,[8],inactive
